PubChem BioAssay AID1159580 (chemical genetic matrix, 2015)
“And” between values parts separate entries of the source, which are not always exact repeats. Equal values may be shown once. Screen size: about 5,500 compounds; about 2,000 (36%) were called active. Inconclusive results (about 18%) are left out. Rule as the data show it: active = normalized growth mostly below about 0.91 (no sharp cut-off); inconclusive = no clear call, values can overlap the other calls; inactive = mostly above about 0.92. Some of the results follow.

Test: chemical genetic growth profiling, strain panel (AID 1159580);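 also: tested at 20 µM; growth read once vehicle control cultures reached saturation at 30 °C; 1 = growth at the plate median or of vehicle wells; lower values mean less growth of the strain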
Details: S. cerevisiae deletion strains, growth OD

Measured: normalized growth

CC(C)(C)NC[C@@H](O)COc1nsnc1N1CCOCC1
inactive: locus YAL021C, strain ccr4, active compounds read low 1.02 | locus YAL026C, strain drs2, active compounds read low 1.01 | locus YAL030W, strain snc1, active compounds read low 1.02 | locus YBL061C, strain skt5, active compounds read low 1.01 | locus YBR009C, strain hhf1, active compounds read low 1.01 | locus YBR021W, strain FUR4, active compounds read low 1 | locus YBR023C, strain chs3, active compounds read low 1 | locus YBR171W, strain sec66, active compounds read low 1.03 | locus YBR229C, strain ROT2, active compounds read low 0.977 | locus YBR231C, strain swc5, active compounds read low 1.02 | locus YBR279W, strain paf1, active compounds read low 1.01 | locus YCL011C, strain gbp2, active compounds read low 1.02 | locus YCL016C, strain dcc1, active compounds read low 1.01 | locus YCL029C, strain bik1, active compounds read low 0.978 | locus YCL069W, strain vba3, active compounds read low 1.01 | locus YCR088W, strain abp1, active compounds read low 1.02 | locus YDL005C, strain med2, active compounds read low 1.02 | locus YDL035C, strain GPR1, active compounds read low 1.02 | locus YDL040C, strain nat1, active compounds read low 1.01 | locus YDL074C, strain BRE1, active compounds read low 0.985 | locus YDL101C, strain DUN1, active compounds read low 0.99 | locus YDL185W, strain tfp1, active compounds read low 0.977 | locus YDL192W, strain arf1, active compounds read low 0.994 | locus YDR001C, strain nth1, active compounds read low 1.01 | locus YDR069C, strain doa4, active compounds read low 1.01 | locus YDR101C, strain arx1, active compounds read low 0.95 | locus YDR137W, strain rgp1, active compounds read low 1.02 | locus YDR150W, strain NUM1, active compounds read low 0.99 | locus YDR159W, strain sac3, active compounds read low 1 | locus YDR162C, strain NBP2, active compounds read low 1.02 | locus YDR195W, strain ref2 1.03 | locus YDR297W, strain sur2, active compounds read low 1.02 | locus YDR318W, strain mcm21, active compounds read low 1 | locus YDR334W, strain swr1, active compounds read low 1.02 | locus YDR335W, strain msn5, active compounds read low 1.02 | locus YDR388W, active compounds read low 0.99 | locus YDR392W, strain spt3, active compounds read low 0.973 | locus YDR502C, strain sam2, active compounds read low 0.994 | locus YEL003W, strain gim4, active compounds read low 1.02 | locus YEL037C, strain rad23, active compounds read low 1.01 | locus YEL061C, strain CIN8 (second series), active compounds read low 1.02 | locus YEL061C, strain CIN8, active compounds read low 0.996 | locus YER015W, strain faa2, active compounds read low 1 | locus YER016W, strain bim1, active compounds read low 0.994 | locus YER110C, active compounds read low 0.974 | locus YER111C, strain swi4, active compounds read low 1.02 | locus YER155C, strain BEM2 (second series), active compounds read low 1.01 | locus YER155C, strain BEM2, active compounds read low 0.987 | locus YER167W, strain BCK2, active compounds read low 0.986 | locus YFR010W, strain ubp6, active compounds read low 1.02 | locus YGL078C, strain dbp3, active compounds read low 1 | locus YGL086W, strain mad1, active compounds read low 0.966 | locus YGL167C, strain pmr1, active compounds read low 1.02 | locus YGL173C, strain kem1, active compounds read low 1.02 | locus YGL227W, strain vid30, active compounds read low 1.01 | locus YGL240W, strain doc1, active compounds read low 1.02 | locus YGL248W, strain PDE1, active compounds read low 1 | locus YGL253W, strain hxk2, active compounds read low 1.02 | locus YGR078C, strain PAC10, active compounds read low 1 | locus YGR135W, strain pre9, active compounds read low 1 | locus YGR252W, strain gcn5, active compounds read low 1.08 | locus YHR013C, strain ard1, active compounds read low 1.02 | locus YHR027C, strain rpn1, active compounds read low 1.01 | locus YHR030C, strain SLT2, active compounds read low 0.997 and 0.975 | locus YHR079C, strain IRE1 (second series), active compounds read low 0.983 | locus YHR079C, strain IRE1, active compounds read low 0.973 | locus YHR094C, strain hxt1, active compounds read low 0.974 | locus YHR129C, strain ARP1, active compounds read low 1 | locus YHR142W, strain chs7, active compounds read low 1.03 | locus YHR200W, strain rpn10, active compounds read low 1 | locus YIL066C, strain RNR3, active compounds read low 0.985 | locus YIL073C, strain SPO22, active compounds read low 1.01 | locus YIL125W, strain kgd1, active compounds read low 0.981 | locus YIR030C, strain dcg1, active compounds read low 1 | locus YJL092W, strain hpr5, active compounds read low 1.01 | locus YJL095W, strain BCK1 (second series), active compounds read low 1.02 | locus YJL095W, strain BCK1, active compounds read low 1.01 and 0.975 | locus YJL115W, strain asf1, active compounds read low 1.01 | locus YJL129C, strain trk1, active compounds read low 1.02 | locus YJL134W, strain LCB3, active compounds read low 0.985 | locus YJL154C, strain vps35, active compounds read low 1.02 | locus YJL164C, strain tpk1, active compounds read low 1.01 | locus YJL166W, strain qcr8, active compounds read low 1.01 | locus YJL168C, strain set2, active compounds read low 0.984 | locus YJL187C, strain SWE1 (second series), active compounds read low 0.99 | locus YJL187C, strain SWE1, active compounds read low 1.02 | locus YJR043C, strain POL32, active compounds read low 1.03 | locus YJR066W, strain TOR1, active compounds read low 0.929
